# Legend:
# Assay in all cases: DAPPL (digital affinity profiling via proximity ligation, sequencing); 10 mM Tris-HCl pH 7.5, 50 mM NaCl, 1 mM DTT, 4% glycerol, room temperature, 30 min; GST-TFs on glutathione beads, 16-mer random dsDNA library, 0.1% formaldehyde crosslink after washing; high values mean tight binding
# Conditions in all cases: protein: recombinant; tags: N-terminal GST; dsDNA, one strand shown
# ELK1 = biological target: T1, ELK1 (Homo sapiens, UniProt P19419 1-428)
# T1 sequence: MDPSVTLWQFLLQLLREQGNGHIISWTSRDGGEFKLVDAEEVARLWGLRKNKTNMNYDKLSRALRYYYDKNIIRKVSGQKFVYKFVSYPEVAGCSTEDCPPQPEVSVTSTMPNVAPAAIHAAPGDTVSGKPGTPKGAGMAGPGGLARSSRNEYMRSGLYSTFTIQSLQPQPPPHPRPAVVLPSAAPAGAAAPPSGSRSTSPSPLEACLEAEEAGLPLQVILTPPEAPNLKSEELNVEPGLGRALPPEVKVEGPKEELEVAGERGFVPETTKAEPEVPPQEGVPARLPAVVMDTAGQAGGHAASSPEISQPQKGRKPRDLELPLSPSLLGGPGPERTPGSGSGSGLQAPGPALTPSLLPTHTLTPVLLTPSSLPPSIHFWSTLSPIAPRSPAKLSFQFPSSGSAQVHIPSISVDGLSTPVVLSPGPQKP
# Method in brief: (§1)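 Pools were built from human transcription factors expressed in yeast as GST fusions, captured on glutathione beads and DNA-barcoded, along with a tag-only sample. Incubation with 200 nmole of a 16-mer random double-stranded DNA library lasted 30 min at room temperature in Tris/NaCl/DTT/glycerol buffer, and was followed by washing, 0.1% formaldehyde crosslinking, proximity ligation, PCR amplification and Illumina NextSeq500 sequencing. Binding signal is the quotient of each hexamer's read frequency for a factor and its frequency for the tag-only sample.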
# GABPA = biological target: T2, GABPA (Homo sapiens, UniProt Q06546 1-454)
# T2 sequence: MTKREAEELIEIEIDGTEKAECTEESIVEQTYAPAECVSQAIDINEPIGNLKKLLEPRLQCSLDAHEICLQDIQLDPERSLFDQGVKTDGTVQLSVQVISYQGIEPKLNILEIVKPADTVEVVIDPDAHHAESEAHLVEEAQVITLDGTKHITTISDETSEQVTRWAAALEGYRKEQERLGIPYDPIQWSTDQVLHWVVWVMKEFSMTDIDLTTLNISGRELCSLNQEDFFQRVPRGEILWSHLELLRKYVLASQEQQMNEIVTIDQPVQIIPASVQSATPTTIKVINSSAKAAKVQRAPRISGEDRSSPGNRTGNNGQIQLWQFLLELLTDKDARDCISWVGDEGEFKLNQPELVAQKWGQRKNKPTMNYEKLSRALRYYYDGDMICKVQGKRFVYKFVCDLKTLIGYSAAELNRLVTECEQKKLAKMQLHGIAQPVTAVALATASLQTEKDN
# Method in brief: as §1
# ERG = biological target: T3, ERG (Homo sapiens, UniProt P11308 1-479)
# T3 sequence: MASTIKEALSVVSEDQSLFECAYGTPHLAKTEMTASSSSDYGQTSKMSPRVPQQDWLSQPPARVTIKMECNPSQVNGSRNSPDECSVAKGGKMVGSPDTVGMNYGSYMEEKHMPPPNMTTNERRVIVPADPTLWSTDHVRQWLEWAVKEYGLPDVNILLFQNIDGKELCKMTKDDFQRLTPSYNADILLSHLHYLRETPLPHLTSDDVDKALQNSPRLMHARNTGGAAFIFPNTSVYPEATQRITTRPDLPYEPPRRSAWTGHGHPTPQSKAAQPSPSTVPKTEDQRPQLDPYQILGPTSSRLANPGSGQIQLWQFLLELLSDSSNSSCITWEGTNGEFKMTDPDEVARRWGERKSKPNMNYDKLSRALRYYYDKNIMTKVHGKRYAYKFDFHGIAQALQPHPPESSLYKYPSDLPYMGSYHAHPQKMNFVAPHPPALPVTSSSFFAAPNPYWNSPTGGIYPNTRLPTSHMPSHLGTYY
# Method in brief: as §1
# ELF1 = ELF1 (Homo sapiens, UniProt P32519 1-619)
# ELF1, sequence (P32519 whole entry): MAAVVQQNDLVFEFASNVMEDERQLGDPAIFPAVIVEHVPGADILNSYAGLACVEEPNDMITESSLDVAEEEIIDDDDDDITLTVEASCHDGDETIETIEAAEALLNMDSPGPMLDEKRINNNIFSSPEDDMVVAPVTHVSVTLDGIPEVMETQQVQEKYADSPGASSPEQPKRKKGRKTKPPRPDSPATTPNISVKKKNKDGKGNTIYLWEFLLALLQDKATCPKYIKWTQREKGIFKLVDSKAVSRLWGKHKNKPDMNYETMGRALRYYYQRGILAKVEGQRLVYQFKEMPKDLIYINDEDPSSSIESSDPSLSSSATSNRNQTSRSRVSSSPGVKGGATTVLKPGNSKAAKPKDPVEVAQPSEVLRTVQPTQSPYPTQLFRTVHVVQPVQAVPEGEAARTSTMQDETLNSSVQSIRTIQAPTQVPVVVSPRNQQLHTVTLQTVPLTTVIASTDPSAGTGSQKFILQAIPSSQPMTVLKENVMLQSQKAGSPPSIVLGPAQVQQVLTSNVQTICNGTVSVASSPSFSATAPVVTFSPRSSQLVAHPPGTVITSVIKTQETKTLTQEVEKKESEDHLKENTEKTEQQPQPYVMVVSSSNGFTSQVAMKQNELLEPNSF
# Method in brief: as §1
# EHF = biological target: T4, EHF (Homo sapiens, UniProt Q9NZC4 1-300)
# T4 sequence: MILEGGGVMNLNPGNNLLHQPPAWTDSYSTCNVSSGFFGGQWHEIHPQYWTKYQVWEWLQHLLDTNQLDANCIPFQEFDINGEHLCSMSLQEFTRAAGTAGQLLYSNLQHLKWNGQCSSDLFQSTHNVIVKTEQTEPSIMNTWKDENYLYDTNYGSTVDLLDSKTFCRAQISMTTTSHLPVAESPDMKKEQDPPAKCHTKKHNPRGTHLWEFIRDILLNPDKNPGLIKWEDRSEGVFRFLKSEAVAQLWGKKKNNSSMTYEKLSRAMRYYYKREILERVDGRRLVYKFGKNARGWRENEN
# Method in brief: as §1
# SPI1 = SPI1 (Homo sapiens, UniProt P17947 1-270)
# Method in brief: as §1
# ELK3 = biological target: T5, ELK3 (Homo sapiens, UniProt P41970 1-407)
# T5 sequence: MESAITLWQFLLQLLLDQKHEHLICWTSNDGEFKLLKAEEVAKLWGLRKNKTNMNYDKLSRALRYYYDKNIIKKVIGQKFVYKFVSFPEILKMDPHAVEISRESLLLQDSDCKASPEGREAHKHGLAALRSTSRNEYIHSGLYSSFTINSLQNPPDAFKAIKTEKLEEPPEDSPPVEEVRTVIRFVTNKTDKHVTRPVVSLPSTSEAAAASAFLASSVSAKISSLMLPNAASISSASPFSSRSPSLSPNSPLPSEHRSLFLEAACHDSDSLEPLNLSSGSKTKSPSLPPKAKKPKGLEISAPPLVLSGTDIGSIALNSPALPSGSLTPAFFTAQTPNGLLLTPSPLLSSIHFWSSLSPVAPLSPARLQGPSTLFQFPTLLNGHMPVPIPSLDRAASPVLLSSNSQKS
# Method in brief: as §1
# FEV = biological target: T6, FEV (Homo sapiens, UniProt Q99581 1-238)
# T6 sequence: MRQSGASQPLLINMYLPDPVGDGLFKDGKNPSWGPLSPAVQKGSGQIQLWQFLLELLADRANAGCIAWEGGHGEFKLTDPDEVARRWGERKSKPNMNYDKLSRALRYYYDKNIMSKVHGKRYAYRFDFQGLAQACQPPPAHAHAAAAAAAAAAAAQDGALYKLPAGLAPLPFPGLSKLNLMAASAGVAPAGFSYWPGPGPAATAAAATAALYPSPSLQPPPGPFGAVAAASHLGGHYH
# Method in brief: as §1
# ELF4 = ELF4 (Homo sapiens, UniProt Q99607 1-663)
# ELF4, sequence (Q99607 whole entry): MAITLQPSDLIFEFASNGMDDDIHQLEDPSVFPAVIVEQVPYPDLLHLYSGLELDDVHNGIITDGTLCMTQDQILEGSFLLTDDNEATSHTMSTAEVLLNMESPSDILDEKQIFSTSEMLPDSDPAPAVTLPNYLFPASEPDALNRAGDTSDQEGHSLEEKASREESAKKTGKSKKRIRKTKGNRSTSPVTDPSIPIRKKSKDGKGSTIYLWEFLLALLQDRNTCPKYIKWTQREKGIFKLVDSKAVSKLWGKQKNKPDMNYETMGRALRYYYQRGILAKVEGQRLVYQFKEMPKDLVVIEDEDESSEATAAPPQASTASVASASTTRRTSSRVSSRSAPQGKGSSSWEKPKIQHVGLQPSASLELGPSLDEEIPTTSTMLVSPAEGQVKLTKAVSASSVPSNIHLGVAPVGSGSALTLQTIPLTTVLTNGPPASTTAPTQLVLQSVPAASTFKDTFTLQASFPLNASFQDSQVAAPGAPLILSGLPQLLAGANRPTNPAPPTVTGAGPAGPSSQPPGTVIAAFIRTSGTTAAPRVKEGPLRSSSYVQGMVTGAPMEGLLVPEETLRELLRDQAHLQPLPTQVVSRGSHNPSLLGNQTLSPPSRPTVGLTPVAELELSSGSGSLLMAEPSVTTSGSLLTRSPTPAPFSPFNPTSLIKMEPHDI
# Method in brief: as §1
# ELK4 = biological target: T7, ELK4 (Homo sapiens, UniProt P28324-2 1-405)
# T7 sequence: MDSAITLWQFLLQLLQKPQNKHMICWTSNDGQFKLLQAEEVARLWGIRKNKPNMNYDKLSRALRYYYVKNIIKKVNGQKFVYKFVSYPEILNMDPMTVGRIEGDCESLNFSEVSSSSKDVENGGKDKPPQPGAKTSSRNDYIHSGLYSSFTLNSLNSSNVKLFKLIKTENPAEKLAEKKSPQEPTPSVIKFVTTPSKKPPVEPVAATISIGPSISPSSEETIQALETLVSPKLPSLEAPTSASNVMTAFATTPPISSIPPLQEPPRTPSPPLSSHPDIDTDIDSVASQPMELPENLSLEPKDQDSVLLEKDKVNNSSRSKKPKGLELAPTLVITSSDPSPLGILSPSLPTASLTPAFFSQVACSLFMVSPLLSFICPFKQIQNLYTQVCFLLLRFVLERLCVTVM
# Method in brief: as §1
# ETV1 = ETV1 (Homo sapiens, UniProt P50549 1-477)
# ETV1, sequence (P50549 whole entry): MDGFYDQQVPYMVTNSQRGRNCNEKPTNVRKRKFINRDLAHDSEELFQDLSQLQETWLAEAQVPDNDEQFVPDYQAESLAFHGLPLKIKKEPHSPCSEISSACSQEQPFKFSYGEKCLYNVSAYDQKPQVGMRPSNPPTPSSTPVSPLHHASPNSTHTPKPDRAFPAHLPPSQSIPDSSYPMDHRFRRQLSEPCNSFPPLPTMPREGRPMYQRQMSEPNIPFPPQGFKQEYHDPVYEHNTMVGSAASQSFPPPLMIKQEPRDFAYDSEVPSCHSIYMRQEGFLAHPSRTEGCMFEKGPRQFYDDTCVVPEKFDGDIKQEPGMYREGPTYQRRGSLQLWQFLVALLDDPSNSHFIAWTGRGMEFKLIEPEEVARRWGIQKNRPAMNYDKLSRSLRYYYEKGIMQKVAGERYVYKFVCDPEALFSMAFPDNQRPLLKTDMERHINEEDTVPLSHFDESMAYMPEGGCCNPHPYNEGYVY
# Method in brief: as §1
# ERF = biological target: T8, ERF (Homo sapiens, UniProt P50548 1-548)
# T8 sequence: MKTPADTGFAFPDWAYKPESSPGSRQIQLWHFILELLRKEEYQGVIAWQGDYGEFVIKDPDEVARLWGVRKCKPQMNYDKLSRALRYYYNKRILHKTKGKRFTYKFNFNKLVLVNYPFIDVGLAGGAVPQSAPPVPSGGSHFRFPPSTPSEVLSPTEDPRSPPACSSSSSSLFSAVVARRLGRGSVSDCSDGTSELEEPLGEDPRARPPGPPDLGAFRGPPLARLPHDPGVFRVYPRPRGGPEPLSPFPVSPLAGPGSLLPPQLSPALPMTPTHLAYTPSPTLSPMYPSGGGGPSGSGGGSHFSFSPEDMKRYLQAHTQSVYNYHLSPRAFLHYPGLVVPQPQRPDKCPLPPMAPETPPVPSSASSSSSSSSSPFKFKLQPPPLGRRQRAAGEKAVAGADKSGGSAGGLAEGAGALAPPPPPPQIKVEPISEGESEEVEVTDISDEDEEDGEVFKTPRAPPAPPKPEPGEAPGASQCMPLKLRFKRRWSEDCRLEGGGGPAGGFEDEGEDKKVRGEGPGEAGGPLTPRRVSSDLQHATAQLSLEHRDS
# Method in brief: as §1
# ETS2 = biological target: T9, ETS2 (Homo sapiens, UniProt P15036 1-469)
# T9 sequence: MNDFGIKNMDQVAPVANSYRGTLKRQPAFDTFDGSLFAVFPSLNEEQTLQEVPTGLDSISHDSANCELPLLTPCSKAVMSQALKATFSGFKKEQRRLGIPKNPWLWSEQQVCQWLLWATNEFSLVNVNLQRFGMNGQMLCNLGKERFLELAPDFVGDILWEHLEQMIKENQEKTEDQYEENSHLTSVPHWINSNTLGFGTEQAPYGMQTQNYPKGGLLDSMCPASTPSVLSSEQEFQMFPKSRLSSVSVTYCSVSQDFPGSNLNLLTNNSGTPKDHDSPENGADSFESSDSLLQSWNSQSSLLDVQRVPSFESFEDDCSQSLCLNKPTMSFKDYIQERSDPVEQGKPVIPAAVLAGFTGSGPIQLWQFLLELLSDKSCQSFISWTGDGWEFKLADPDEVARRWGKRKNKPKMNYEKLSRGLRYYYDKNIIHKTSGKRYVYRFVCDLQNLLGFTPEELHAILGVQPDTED
# Method in brief: as §1
# ETV3 = biological target: T10, ETV3 (Homo sapiens, UniProt P41162-2 1-143)
# T10 sequence: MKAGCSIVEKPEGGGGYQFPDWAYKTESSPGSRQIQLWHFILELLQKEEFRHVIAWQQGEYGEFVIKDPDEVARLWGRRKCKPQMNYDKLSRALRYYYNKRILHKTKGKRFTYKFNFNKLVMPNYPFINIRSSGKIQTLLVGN
# Method in brief: as §1
sequence,measurement,setting,value
CACCGC,binding signal,ELK1,"1.01 fold enrichment (6-mer frequency, TF over GST control)"
same,binding signal,GABPA,"1.06 fold enrichment (6-mer frequency, TF over GST control)"
same,binding signal,ERG,"1.02 fold enrichment (6-mer frequency, TF over GST control)"
same,binding signal,ELF1,"1.04 fold enrichment (6-mer frequency, TF over GST control)"
same,binding signal,EHF,"1.08 fold enrichment (6-mer frequency, TF over GST control)"
same,binding signal,SPI1,"1.01 fold enrichment (6-mer frequency, TF over GST control)"
same,binding signal,ELK3,"1.06 fold enrichment (6-mer frequency, TF over GST control)"
same,binding signal,FEV,"1.04 fold enrichment (6-mer frequency, TF over GST control)"
same,binding signal,ELF4,"1.06 fold enrichment (6-mer frequency, TF over GST control)"
same,binding signal,ELK4,"1 fold enrichment (6-mer frequency, TF over GST control)"
same,binding signal,ETV1,"1 fold enrichment (6-mer frequency, TF over GST control)"
same,binding signal,ERF,"1.07 fold enrichment (6-mer frequency, TF over GST control)"
same,binding signal,ETS2,"1.05 fold enrichment (6-mer frequency, TF over GST control)"
same,binding signal,ETV3,"1.04 fold enrichment (6-mer frequency, TF over GST control)"
